According to the supplement of paper PMC11732987, “Enantioselective OTUD7B fragment discovery through chemoproteomics screening and high-throughput optimisation” (Communications Chemistry, 2025):

Tests used:
Experiment in all cases: log2 ratio of Biotin-Ahx-Ub-VS probe labelling (fragment/DMSO); higher = less target engagement (more negative = stronger competition), active = hit call of the paper (q ≤ 0.05, log2 ratio ≤ -1)
Conditions in all cases: compound concentration: 200 uM; treatment time: 3 h
USP34 = USP34 (UniProt Q70CQ2)
Chain of USP34 (Q70CQ2 whole entry, the tested form may be a part): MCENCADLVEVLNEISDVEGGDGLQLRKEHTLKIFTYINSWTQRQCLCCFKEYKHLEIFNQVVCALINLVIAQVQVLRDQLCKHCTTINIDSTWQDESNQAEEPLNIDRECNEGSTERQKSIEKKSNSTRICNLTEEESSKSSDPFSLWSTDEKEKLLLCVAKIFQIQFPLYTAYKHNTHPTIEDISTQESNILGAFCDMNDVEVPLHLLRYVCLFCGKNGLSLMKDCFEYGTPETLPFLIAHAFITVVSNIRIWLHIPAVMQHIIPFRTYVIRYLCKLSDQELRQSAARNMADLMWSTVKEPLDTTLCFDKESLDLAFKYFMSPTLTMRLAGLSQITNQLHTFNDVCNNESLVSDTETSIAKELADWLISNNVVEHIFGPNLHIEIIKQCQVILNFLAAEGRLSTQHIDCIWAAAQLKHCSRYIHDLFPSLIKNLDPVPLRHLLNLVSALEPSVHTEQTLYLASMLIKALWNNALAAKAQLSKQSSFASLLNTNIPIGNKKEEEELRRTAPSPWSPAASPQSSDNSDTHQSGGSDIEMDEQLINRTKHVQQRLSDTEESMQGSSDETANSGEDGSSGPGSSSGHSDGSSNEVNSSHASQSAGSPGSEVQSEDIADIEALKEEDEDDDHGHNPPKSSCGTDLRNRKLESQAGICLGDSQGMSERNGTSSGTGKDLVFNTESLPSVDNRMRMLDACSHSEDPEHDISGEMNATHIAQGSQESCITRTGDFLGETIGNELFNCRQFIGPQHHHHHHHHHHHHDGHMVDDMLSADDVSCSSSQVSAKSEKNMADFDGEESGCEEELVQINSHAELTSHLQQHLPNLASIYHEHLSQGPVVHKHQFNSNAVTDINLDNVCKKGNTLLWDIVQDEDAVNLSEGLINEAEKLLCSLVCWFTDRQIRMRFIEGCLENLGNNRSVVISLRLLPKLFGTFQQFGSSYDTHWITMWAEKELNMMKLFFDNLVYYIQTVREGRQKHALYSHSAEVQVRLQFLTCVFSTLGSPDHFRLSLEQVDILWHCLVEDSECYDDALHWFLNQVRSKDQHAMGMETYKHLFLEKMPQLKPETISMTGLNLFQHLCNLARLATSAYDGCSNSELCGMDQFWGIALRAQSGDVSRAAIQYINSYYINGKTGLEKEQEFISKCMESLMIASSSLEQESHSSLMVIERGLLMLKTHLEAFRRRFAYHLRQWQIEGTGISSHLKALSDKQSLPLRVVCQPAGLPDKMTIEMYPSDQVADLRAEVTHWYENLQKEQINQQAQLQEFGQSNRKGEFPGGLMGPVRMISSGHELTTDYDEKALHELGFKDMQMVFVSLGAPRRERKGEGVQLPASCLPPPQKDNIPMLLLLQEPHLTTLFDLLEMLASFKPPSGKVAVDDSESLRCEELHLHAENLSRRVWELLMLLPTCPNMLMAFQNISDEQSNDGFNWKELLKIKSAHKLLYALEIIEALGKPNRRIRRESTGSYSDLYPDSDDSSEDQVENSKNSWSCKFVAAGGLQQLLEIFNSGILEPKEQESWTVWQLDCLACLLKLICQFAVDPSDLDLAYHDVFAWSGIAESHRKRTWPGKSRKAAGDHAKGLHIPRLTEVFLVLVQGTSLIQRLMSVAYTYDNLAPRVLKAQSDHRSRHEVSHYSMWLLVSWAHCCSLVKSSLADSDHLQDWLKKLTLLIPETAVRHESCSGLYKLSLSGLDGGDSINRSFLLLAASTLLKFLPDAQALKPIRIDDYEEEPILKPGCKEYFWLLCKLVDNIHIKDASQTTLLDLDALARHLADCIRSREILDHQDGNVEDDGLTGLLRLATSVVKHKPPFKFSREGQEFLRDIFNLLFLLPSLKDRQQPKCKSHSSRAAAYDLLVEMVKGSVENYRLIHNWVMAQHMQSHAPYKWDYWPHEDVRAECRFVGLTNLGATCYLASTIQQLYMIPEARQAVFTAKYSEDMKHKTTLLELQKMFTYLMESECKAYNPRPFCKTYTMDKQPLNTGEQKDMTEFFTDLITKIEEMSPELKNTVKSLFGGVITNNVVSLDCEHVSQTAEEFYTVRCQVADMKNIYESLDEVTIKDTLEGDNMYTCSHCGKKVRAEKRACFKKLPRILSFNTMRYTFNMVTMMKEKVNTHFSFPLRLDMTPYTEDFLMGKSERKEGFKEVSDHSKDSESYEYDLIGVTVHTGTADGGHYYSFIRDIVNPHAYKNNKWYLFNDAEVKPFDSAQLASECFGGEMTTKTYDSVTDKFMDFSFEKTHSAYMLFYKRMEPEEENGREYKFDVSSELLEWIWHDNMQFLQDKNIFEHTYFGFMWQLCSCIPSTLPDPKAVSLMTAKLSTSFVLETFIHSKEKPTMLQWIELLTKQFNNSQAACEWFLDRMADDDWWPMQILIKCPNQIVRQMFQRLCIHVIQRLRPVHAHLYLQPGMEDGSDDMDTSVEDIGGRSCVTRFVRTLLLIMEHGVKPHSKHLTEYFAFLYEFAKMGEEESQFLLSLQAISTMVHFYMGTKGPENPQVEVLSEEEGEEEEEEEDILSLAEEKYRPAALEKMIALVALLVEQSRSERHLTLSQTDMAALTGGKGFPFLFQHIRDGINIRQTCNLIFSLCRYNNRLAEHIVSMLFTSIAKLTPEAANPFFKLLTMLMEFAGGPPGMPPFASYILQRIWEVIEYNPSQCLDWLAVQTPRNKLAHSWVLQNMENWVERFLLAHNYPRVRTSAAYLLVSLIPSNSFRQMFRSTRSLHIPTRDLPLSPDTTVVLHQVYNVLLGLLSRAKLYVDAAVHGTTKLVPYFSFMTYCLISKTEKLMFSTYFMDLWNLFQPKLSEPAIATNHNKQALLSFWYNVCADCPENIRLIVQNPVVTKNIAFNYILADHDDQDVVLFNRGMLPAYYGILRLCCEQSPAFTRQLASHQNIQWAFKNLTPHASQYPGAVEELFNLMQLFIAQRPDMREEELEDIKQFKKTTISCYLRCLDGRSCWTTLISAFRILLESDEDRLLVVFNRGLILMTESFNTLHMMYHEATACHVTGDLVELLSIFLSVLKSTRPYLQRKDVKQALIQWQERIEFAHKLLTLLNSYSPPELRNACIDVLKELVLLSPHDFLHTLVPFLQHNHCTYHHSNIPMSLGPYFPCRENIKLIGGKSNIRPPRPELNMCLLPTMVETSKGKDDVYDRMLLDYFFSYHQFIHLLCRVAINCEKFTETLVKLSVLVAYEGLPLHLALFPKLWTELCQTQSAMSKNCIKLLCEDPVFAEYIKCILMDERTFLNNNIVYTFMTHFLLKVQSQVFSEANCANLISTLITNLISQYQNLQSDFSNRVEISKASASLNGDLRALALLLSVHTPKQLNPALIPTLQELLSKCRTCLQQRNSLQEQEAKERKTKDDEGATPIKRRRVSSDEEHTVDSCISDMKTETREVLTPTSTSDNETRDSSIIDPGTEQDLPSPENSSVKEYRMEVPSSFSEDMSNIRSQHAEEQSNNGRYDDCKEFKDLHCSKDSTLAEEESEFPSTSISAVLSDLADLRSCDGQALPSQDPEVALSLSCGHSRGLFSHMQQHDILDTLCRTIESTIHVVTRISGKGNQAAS
In short: (§1)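 The table lists average log2 ratios of fragment over vehicle, from an unpaired t-test on global-median-normalised Spectronaut label-free quantities. Proteins with ≥2 unique peptides were used. Samples were HEK293T lysate (495 µg) treated in triplicate with fragment at 200 µM or vehicle for 3 h, then with Biotin-Ahx-Ub-VS (0.5 µM final) for 1 h, with labelled DUBs NeutrAvidin-enriched and run by diaPASEF LC-MS/MS.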

USP36 = target: T1, USP36 (UniProt Q9P275)
T1 sequence (whole entry): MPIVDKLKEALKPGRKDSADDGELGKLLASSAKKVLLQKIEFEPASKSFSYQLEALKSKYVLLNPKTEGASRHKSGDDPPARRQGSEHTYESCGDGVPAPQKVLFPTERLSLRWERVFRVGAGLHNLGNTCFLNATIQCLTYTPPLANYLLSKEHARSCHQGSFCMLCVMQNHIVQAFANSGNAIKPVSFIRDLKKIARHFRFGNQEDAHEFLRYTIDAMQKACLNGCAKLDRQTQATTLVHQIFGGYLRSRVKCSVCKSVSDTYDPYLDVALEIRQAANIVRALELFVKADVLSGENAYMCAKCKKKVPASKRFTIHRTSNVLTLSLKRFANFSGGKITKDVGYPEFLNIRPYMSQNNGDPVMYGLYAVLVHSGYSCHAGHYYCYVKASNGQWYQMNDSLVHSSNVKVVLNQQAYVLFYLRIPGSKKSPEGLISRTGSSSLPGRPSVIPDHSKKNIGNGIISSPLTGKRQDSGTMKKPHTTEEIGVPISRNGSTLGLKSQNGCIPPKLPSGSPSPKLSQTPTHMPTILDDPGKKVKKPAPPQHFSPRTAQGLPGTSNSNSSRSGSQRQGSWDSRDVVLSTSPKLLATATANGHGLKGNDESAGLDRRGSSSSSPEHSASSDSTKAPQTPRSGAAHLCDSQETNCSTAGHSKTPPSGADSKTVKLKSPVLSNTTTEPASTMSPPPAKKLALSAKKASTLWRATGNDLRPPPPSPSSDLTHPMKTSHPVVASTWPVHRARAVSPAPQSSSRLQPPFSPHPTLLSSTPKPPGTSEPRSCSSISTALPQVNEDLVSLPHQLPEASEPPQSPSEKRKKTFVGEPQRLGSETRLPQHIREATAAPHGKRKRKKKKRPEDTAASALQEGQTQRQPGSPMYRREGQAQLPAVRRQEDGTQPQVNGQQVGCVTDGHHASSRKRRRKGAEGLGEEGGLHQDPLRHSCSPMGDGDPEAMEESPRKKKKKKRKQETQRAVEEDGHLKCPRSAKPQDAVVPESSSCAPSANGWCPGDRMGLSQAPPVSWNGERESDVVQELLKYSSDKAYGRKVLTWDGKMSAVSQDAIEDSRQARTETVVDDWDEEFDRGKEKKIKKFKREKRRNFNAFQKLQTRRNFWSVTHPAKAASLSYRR
In short: as §1

USP38 = target: T2, USP38 (UniProt Q8NB14)
T2 sequence (whole entry): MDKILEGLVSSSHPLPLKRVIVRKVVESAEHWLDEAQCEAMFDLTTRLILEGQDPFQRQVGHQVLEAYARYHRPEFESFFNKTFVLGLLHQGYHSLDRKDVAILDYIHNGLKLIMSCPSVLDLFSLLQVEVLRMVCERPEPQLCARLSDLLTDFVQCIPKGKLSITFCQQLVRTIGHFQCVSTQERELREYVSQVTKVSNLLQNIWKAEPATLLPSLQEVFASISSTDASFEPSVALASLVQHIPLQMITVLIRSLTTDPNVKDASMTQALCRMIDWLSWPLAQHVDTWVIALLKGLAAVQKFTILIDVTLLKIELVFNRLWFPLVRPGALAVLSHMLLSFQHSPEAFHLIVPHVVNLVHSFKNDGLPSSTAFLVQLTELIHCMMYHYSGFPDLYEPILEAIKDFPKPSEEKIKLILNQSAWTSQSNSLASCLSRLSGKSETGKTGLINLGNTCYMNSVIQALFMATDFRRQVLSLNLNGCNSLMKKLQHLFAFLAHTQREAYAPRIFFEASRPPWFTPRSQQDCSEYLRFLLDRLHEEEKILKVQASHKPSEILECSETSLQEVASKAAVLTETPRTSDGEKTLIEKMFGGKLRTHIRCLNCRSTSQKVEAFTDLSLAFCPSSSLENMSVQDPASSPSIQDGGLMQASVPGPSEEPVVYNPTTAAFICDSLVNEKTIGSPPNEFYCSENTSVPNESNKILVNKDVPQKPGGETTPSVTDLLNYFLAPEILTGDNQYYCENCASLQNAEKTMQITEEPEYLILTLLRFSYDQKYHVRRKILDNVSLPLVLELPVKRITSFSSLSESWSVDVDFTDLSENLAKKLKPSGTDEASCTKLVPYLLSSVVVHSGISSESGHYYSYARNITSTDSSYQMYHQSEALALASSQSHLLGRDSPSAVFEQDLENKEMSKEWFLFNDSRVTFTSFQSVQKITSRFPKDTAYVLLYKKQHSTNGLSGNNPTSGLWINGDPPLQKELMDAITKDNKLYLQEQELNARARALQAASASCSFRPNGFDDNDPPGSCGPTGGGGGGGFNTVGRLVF
In short: as §1

USP39 = target: T3, USP39 (UniProt Q53GS9)
T3 sequence (whole entry): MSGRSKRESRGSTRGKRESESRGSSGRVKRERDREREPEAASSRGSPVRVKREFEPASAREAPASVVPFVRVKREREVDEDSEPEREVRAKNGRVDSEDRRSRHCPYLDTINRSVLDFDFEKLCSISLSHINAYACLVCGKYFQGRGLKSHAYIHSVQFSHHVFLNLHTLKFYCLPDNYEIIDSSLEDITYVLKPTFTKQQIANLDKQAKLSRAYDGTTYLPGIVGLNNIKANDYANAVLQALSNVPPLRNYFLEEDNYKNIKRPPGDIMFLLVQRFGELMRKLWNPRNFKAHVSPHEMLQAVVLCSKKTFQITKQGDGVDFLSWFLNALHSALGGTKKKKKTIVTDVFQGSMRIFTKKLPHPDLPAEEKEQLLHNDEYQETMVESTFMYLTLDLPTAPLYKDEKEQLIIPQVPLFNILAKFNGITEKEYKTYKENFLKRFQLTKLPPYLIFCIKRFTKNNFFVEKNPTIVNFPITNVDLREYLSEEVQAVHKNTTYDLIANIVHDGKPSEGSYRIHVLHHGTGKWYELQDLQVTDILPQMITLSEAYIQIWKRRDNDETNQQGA
In short: as §1

USP4 = target: T4, USP4 (UniProt Q13107)
T4 sequence (whole entry): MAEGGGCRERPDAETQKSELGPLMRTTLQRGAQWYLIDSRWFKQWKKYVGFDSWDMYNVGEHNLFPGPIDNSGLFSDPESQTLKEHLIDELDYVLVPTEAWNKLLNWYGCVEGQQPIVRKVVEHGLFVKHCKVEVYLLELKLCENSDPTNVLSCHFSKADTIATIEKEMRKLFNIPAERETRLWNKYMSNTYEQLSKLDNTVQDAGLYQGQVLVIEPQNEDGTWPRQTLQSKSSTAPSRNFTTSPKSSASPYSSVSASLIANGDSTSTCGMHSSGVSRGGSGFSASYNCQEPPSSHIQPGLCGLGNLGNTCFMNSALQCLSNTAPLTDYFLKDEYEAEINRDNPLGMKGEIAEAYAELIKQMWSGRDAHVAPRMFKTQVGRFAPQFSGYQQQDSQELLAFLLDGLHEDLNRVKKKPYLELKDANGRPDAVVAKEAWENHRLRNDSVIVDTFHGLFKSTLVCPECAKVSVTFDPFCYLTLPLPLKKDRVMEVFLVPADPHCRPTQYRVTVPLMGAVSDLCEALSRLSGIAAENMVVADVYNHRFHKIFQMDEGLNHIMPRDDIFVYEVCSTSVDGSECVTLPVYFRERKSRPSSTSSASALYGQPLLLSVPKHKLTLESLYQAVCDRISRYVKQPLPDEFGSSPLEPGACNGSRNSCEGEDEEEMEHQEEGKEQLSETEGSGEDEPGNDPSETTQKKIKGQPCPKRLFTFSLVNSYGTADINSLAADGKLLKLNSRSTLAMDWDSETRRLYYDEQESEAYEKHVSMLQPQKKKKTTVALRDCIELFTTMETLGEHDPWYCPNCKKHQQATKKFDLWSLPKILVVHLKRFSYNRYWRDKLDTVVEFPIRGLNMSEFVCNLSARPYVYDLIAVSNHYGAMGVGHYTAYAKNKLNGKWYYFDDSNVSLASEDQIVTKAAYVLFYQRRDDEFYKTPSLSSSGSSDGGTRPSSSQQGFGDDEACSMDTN
In short: as §1

Measured: log2 ratio of Biotin-Ahx-Ub-VS probe labelling

N#Cc1ccc(CNC(=O)CCl)cc1
inactive: USP34 -0.0142 | USP36 0.0698 | USP38 -0.0952 | USP39 0.191 | USP4 -0.0634
